Experimental data: PubChem BioAssay (NCI)
“And” between values parts separate entries of the source, which are not always exact repeats. Equal entries are not always repeated. This is part of a sample that, as a whole, favours compounds with a hit. Of some 83,000 tested, about 20% had one in any assay.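 Percent growth is the endpoint: 0 to 100 indicates growth inhibition (40 means 60% inhibition), 0 means no net growth, and negative values indicate cell death.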 The source made the active and inactive calls. Rule for the calls: active = growth percent below 10; inactive = the rest.

Legend:
Assay in all cases: NCI-60 one-dose screen, 48 h (100 = growth as untreated, 0 = no growth, -100 = all killed)
SK-MEL-2 melanoma = conditions: 10 µM unless noted
EKVX NSCLC = conditions: 10 µM unless noted
SN12C renal = conditions: 10 µM unless noted
UO-31 renal = conditions: 10 µM unless noted
TK-10 renal = tested on: TK-10 renal
ACHN renal = conditions: 10 µM unless noted
CAKI-1 renal = conditions: 10 µM unless noted
A498 renal = conditions: 10 µM unless noted
CCRF-CEM leukemia = conditions: 10 µM unless noted
MOLT-4 leukemia = conditions: 10 µM unless noted
SR leukemia = conditions: 10 µM unless noted
RPMI-8226 leukemia = conditions: 10 µM unless noted
OVCAR-8 ovarian = conditions: 10 µM unless noted
OVCAR-5 ovarian = conditions: 10 µM unless noted
OVCAR-4 ovarian = conditions: 10 µM unless noted
SK-OV-3 ovarian = conditions: 10 µM unless noted
IGROV1 ovarian = conditions: 10 µM unless noted
OVCAR-3 ovarian = conditions: 10 µM unless noted
HS 578T breast = conditions: 10 µM unless noted
NCI/ADR-RES ovarian = conditions: 10 µM unless noted

Measured: growth

OCc1ccccc1F
inactive: SK-MEL-2 melanoma 26.3% | EKVX NSCLC 110% | SN12C renal 84.5% | UO-31 renal 84.7% | TK-10 renal; 10 µM unless noted 107% | CAKI-1 renal 18.7% | A498 renal 98.5% | CCRF-CEM leukemia 83.9% | MOLT-4 leukemia 91.8% | SR leukemia 92.6% | RPMI-8226 leukemia 106% | OVCAR-8 ovarian 83.3% | OVCAR-5 ovarian 76.9% | OVCAR-4 ovarian 97.5% | SK-OV-3 ovarian 87% | IGROV1 ovarian 85.7% | OVCAR-3 ovarian 132% | HS 578T breast 109%
active: ACHN renal 6.49%

O=C(O)c1cc(=O)[nH]c(=O)[nH]1
inactive: SK-MEL-2 melanoma 111% and 65.2% | EKVX NSCLC 93.6% and 115% | SN12C renal 98.7% and 98.5% | UO-31 renal 78.8% and 42.2% | TK-10 renal; 10 µM unless noted 106% and 135% | ACHN renal 94.7% and 95.2% | CAKI-1 renal 94.9% and 119% | A498 renal 94.3% and 71.1% | CCRF-CEM leukemia 105% and 74.4% | MOLT-4 leukemia 98.5% and 91.5% | SR leukemia 104% | RPMI-8226 leukemia 98.2% and 71.6% | OVCAR-8 ovarian 102% and 76.4% | OVCAR-4 ovarian 107% and 101% | SK-OV-3 ovarian 104% and 112% | IGROV1 ovarian 103% | OVCAR-3 ovarian 114% and 112% | HS 578T breast 107% and 94.8%
101% (inactive) and -23.6% (active): OVCAR-5 ovarian
107% (inactive) and -33.1% (active): NCI/ADR-RES ovarian

O=C1C(=O)c2ccccc2C(O)=C1CC=C(Cl)Cl
inactive: SK-MEL-2 melanoma 89.2% and 77.8% | EKVX NSCLC 75.8% | SN12C renal 68.8% and 66.9% | UO-31 renal 55% and 47.8% | TK-10 renal; 10 µM unless noted 75.8% and 69.5% | ACHN renal 52.6% and 65% | CAKI-1 renal 39.4% and 30.8% | A498 renal 81% and 82.9% | CCRF-CEM leukemia 44% and 39.3% | MOLT-4 leukemia 20.5% and 23.4% | SR leukemia 43.4% and 55.5% | RPMI-8226 leukemia 44.7% and 41.7% | OVCAR-8 ovarian 44.3% | OVCAR-5 ovarian 35.3% and 87.2% | OVCAR-4 ovarian 83.9% and 84.4% | SK-OV-3 ovarian 73.9% and 58.4% | IGROV1 ovarian 42.7% | OVCAR-3 ovarian 65.8% and 67.1% | HS 578T breast 82.3% and 87.2% | NCI/ADR-RES ovarian 57.6% and 55.7%

OCc1cccc(F)c1
active: SK-MEL-2 melanoma 2.28% | ACHN renal -0.315%
inactive: EKVX NSCLC 106% | SN12C renal 83.6% | UO-31 renal 75.1% | TK-10 renal; 10 µM unless noted 96.5% | CAKI-1 renal 34.2% | A498 renal 111% | CCRF-CEM leukemia 103% | MOLT-4 leukemia 83.5% | SR leukemia 71.1% | RPMI-8226 leukemia 113% | OVCAR-8 ovarian 85.3% | OVCAR-5 ovarian 70.7% | OVCAR-4 ovarian 113% | SK-OV-3 ovarian 91.7% | IGROV1 ovarian 79.6% | OVCAR-3 ovarian 125% | HS 578T breast 124% | NCI/ADR-RES ovarian 76.5%

COC1C(OC(N)=O)C(O)C(Oc2ccc3c(O)c(NC(=O)c4ccc(O)c(CC=C(C)C)c4)c(=O)oc3c2C)OC1(C)C (stereo not drawn)
inactive: SK-MEL-2 melanoma 105% and 111% | EKVX NSCLC 109% | SN12C renal 106% and 97.3% | UO-31 renal 107% and 96.9% | TK-10 renal; 10 µM unless noted 115% and 108% | ACHN renal 23.8% and 101% | CAKI-1 renal 85.9% and 101% | A498 renal 106% and 70.8% | CCRF-CEM leukemia 90% and 59.2% | MOLT-4 leukemia 75.4% and 93.5% | SR leukemia 84% and 80% | RPMI-8226 leukemia 99.5% and 80.1% | OVCAR-8 ovarian 103% | OVCAR-5 ovarian 86.8% and 91.4% | OVCAR-4 ovarian 111% and 98.9% | SK-OV-3 ovarian 112% and 121% | IGROV1 ovarian 137% and 129% | OVCAR-3 ovarian 97.3% and 90.6% | HS 578T breast 89.4% and 102% | NCI/ADR-RES ovarian 106% and 97.1%

Cc1cc2nc3ccc(=[N+](C)C)cc-3sc2cc1N
8.95% (active) and 36.6% (inactive): UO-31 renal
-33.5% (active) and 20.3% (inactive): SK-MEL-2 melanoma
41.1% (inactive) and -0.376% (active): HS 578T breast
8.62% (active) and 45.8% (inactive): SK-OV-3 ovarian
-55.6% (active) and 10.3% (inactive): IGROV1 ovarian
inactive: EKVX NSCLC 38.7% and 24.3% | CAKI-1 renal 12% and 27.6% | A498 renal 74.9% and 65.4%
-12.3% (active) and 14.7% (inactive): TK-10 renal; 10 µM unless noted
active: SN12C renal -65.9% and -66.4% | ACHN renal -73.1% and 9.45% | CCRF-CEM leukemia -7.13% and -12.1% | MOLT-4 leukemia -10.7% and -19.8% | SR leukemia -4.11% | RPMI-8226 leukemia -10.3% and -38.2% | OVCAR-8 ovarian 4.72% and 7.29% | OVCAR-5 ovarian -57.5% and -0.424% | OVCAR-4 ovarian 8.09% | OVCAR-3 ovarian -15.2% and -44% | NCI/ADR-RES ovarian 1.81% and 2.67%

COc1ccc2nccc(Cl)c2c1
inactive: SK-MEL-2 melanoma 97.4% | EKVX NSCLC 101% | SN12C renal 98.7% | UO-31 renal 91.5% | TK-10 renal; 10 µM unless noted 103% | ACHN renal 106% | CAKI-1 renal 97.3% | A498 renal 95.1% | CCRF-CEM leukemia 109% | MOLT-4 leukemia 106% | SR leukemia 101% | RPMI-8226 leukemia 110% | OVCAR-8 ovarian 108% | OVCAR-5 ovarian 102% | OVCAR-4 ovarian 118% | SK-OV-3 ovarian 111% | IGROV1 ovarian 105% | OVCAR-3 ovarian 102% | HS 578T breast 103% | NCI/ADR-RES ovarian 104%

Cc1c(O)nc(N)[nH]c1=O
inactive: SK-MEL-2 melanoma 123% | EKVX NSCLC 106% | SN12C renal 109% | UO-31 renal 82.9% | TK-10 renal; 10 µM unless noted 126% | ACHN renal 108% | CAKI-1 renal 110% | A498 renal 109% | CCRF-CEM leukemia 90.1% | MOLT-4 leukemia 102% | SR leukemia 125% | RPMI-8226 leukemia 100% | OVCAR-8 ovarian 101% | OVCAR-5 ovarian 106% | OVCAR-4 ovarian 118% | SK-OV-3 ovarian 112% | IGROV1 ovarian 118% | OVCAR-3 ovarian 121% | HS 578T breast 101% | NCI/ADR-RES ovarian 102%

NNC(=O)Nc1ccccc1
inactive: SK-MEL-2 melanoma 106% | EKVX NSCLC 96.2% | SN12C renal 101% | UO-31 renal 90% | TK-10 renal; 10 µM unless noted 110% | ACHN renal 100% | CAKI-1 renal 96.1% | A498 renal 85.2% | CCRF-CEM leukemia 104% | MOLT-4 leukemia 114% | SR leukemia 96.5% | RPMI-8226 leukemia 106% | OVCAR-8 ovarian 109% | OVCAR-5 ovarian 102% | OVCAR-4 ovarian 104% | SK-OV-3 ovarian 105% | IGROV1 ovarian 102% | OVCAR-3 ovarian 105% | HS 578T breast 105% | NCI/ADR-RES ovarian 105%

Nc1ccc2ccc(NS(=O)(=O)N3CCCCC3)cc2c1
active: SR leukemia 6.48% | OVCAR-3 ovarian -9.56% | NCI/ADR-RES ovarian -24.8%
inactive: SK-MEL-2 melanoma 85.4% | EKVX NSCLC 61.7% | SN12C renal 43.2% | UO-31 renal 64.8% | TK-10 renal; 10 µM unless noted 47.1% | ACHN renal 56.7% | CAKI-1 renal 43.4% | A498 renal 29.3% | CCRF-CEM leukemia 18.3% | MOLT-4 leukemia 18% | RPMI-8226 leukemia 46% | OVCAR-8 ovarian 34.2% | OVCAR-5 ovarian 56.1% | OVCAR-4 ovarian 39.2% | SK-OV-3 ovarian 31.8% | IGROV1 ovarian 76.3% | HS 578T breast 20.9%

O=c1[nH]c(=O)c2[nH]c(=O)[nH]c2[nH]1
inactive: SK-MEL-2 melanoma 137% | EKVX NSCLC 88.6% | SN12C renal 99.7% | UO-31 renal 85.7% | TK-10 renal; 10 µM unless noted 92.1% | ACHN renal 101% | CAKI-1 renal 101% | A498 renal 73.9% | CCRF-CEM leukemia 114% | MOLT-4 leukemia 113% | SR leukemia 114% | RPMI-8226 leukemia 101% | OVCAR-8 ovarian 102% | OVCAR-5 ovarian 99.7% | OVCAR-4 ovarian 109% | SK-OV-3 ovarian 115% | IGROV1 ovarian 106% | OVCAR-3 ovarian 107% | HS 578T breast 102% | NCI/ADR-RES ovarian 106%

C#CCOC(=O)C(N)CS (stereo not drawn)
inactive: SK-MEL-2 melanoma 115% | EKVX NSCLC 92.9% | SN12C renal 87.2% | UO-31 renal 82.5% | TK-10 renal; 10 µM 107% | TK-10 renal; 100 µM 103% and 107% | ACHN renal 98.8% | CAKI-1 renal 99.9% | A498 renal 128% | CCRF-CEM leukemia 107% | MOLT-4 leukemia 108% | SR leukemia 102% | OVCAR-8 ovarian 110% | OVCAR-5 ovarian 79.9% | OVCAR-4 ovarian 101% | SK-OV-3 ovarian 101% | IGROV1 ovarian 104% | OVCAR-3 ovarian 103% | HS 578T breast 137% | NCI/ADR-RES ovarian 102%

CCCC(=O)Oc1ccc(CC)cc1
inactive: SK-MEL-2 melanoma 107% | EKVX NSCLC 99% | SN12C renal 98.5% | UO-31 renal 93.7% | TK-10 renal; 10 µM unless noted 97.2% | ACHN renal 107% | CAKI-1 renal 96.1% | A498 renal 78.1% | CCRF-CEM leukemia 107% | MOLT-4 leukemia 101% | SR leukemia 90.5% | RPMI-8226 leukemia 108% | OVCAR-8 ovarian 98.1% | OVCAR-5 ovarian 102% | OVCAR-4 ovarian 97.3% | SK-OV-3 ovarian 103% | IGROV1 ovarian 104% | OVCAR-3 ovarian 115% | HS 578T breast 113%
